{
  "source": "paper PMC7862700",
  "about": "“An all-to-all approach to the identification of sequence-specific readers for epigenetic DNA modifications on cytosine”",
  "test_in_all_cases": "DAPPL (digital affinity profiling via proximity ligation, sequencing); 10 mM Tris-HCl pH 7.5, 50 mM NaCl, 1 mM DTT, 4% glycerol, room temperature, 30 min; GST-TFs on glutathione beads, 16-mer random dsDNA library, 0.1% formaldehyde crosslink after washing; high values mean tight binding",
  "details_in_all_cases": "protein: recombinant; tags: N-terminal GST; dsDNA, one strand shown",
  "key": {"ELK1": {"target": "T1, ELK1 (Homo sapiens, UniProt P19419 1-428)", "T1 sequence": "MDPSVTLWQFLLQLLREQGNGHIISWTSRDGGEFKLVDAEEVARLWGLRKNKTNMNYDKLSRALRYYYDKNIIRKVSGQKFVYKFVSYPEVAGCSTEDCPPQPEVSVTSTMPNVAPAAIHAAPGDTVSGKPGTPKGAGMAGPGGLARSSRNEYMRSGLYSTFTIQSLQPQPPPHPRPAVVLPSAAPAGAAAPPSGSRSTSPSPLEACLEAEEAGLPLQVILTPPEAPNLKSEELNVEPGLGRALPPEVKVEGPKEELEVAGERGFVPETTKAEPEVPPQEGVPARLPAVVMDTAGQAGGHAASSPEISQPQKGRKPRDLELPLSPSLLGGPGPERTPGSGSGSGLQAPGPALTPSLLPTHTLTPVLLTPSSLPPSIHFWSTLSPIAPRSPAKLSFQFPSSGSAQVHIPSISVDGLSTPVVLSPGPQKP", "summary_of_the_method": "(§1)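 Sequencing on an Illumina NextSeq500 followed washing, crosslinking with 0.1% formaldehyde, proximity ligation (BsaI/T4 ligase, 1 h, 37 °C) and PCR amplification of pools that had been incubated for 30 min at room temperature with 200 nmole of a random double-stranded 16-mer DNA library in Tris/NaCl/DTT/glycerol buffer. Each pool held DNA-barcoded human transcription factors, expressed in yeast as GST fusions and captured on glutathione beads, plus a tag-only sample. Binding signal is a hexamer's read frequency for a factor divided by its frequency in the tag-only sample.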"}, "ELF1": {"target": "ELF1 (Homo sapiens, UniProt P32519 1-619)", "sequence (P32519 whole entry)": "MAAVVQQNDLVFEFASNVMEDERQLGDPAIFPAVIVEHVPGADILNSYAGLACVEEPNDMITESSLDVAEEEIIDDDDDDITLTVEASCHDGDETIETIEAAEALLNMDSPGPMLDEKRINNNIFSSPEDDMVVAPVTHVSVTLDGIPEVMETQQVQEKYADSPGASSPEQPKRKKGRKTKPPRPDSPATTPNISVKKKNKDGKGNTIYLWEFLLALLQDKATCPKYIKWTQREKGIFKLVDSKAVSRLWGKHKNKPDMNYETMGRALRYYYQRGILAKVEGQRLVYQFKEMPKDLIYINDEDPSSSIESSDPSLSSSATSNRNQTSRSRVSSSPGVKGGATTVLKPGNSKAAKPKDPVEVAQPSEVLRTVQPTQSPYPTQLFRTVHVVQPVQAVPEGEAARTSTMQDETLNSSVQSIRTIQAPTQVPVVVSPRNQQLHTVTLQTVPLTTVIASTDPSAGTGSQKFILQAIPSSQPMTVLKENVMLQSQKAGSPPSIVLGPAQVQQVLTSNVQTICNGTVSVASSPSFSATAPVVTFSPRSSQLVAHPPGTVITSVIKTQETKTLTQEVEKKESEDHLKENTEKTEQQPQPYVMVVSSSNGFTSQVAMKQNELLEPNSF", "summary_of_the_method": "as §1"}, "ELK3": {"target": "T2, ELK3 (Homo sapiens, UniProt P41970 1-407)", "T2 sequence": "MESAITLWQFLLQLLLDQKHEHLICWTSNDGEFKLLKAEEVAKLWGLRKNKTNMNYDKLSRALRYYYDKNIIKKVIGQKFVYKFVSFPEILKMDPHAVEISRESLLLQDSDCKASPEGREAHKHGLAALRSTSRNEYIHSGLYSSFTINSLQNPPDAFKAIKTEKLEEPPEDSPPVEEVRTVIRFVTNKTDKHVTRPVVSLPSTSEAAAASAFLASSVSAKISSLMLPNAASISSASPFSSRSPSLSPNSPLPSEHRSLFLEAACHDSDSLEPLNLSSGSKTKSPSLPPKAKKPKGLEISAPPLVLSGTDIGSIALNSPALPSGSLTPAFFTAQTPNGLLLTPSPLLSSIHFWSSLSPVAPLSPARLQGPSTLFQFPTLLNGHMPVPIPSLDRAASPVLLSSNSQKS", "summary_of_the_method": "as §1"}, "SPIC": {"target": "T3, SPIC (Homo sapiens, UniProt Q8N5J4 1-248)", "T3 sequence": "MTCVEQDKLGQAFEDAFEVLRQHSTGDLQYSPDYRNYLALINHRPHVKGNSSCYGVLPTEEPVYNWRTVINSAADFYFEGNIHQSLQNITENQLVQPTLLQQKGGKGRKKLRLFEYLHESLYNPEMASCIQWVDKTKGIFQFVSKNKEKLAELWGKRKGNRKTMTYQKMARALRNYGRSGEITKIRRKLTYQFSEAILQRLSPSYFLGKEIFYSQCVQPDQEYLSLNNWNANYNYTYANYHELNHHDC", "summary_of_the_method": "as §1"}, "ELF3": {"target": "T4, ELF3 (Homo sapiens, UniProt P78545 1-371)", "T4 sequence": "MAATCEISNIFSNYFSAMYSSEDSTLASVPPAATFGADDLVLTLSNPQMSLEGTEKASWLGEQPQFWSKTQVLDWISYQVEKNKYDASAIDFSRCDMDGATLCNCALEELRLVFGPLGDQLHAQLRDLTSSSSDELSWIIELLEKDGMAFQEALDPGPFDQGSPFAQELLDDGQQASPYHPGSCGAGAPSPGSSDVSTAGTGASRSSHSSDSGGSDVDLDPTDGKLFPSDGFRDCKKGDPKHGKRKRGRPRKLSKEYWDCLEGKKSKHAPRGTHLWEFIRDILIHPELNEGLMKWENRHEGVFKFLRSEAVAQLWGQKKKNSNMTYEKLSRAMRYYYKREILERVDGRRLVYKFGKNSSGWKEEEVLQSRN", "summary_of_the_method": "as §1"}, "CRX": {"target": "CRX (Homo sapiens, UniProt O43186 1-299)", "sequence (O43186 whole entry)": "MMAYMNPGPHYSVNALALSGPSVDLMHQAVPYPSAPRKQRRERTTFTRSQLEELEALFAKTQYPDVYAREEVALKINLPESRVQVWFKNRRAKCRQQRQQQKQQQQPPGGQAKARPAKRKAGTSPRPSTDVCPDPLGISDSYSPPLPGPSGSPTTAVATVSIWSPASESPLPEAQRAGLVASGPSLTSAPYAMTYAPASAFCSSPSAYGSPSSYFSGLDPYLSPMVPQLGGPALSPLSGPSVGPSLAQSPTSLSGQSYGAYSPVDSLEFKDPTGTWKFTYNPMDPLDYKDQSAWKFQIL", "summary_of_the_method": "as §1"}, "SPDEF": {"target": "T5, SPDEF (Homo sapiens, UniProt O95238 1-335)", "T5 sequence": "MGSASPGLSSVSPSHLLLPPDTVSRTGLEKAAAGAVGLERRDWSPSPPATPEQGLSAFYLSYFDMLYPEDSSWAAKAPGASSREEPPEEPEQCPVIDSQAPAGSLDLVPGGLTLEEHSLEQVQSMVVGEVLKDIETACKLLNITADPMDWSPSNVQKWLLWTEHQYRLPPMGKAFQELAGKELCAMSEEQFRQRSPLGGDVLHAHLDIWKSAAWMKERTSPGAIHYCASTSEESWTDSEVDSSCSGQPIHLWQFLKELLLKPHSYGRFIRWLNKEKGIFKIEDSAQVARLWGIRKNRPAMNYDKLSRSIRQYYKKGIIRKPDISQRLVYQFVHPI", "summary_of_the_method": "as §1"}, "GABPA": {"target": "T6, GABPA (Homo sapiens, UniProt Q06546 1-454)", "T6 sequence": "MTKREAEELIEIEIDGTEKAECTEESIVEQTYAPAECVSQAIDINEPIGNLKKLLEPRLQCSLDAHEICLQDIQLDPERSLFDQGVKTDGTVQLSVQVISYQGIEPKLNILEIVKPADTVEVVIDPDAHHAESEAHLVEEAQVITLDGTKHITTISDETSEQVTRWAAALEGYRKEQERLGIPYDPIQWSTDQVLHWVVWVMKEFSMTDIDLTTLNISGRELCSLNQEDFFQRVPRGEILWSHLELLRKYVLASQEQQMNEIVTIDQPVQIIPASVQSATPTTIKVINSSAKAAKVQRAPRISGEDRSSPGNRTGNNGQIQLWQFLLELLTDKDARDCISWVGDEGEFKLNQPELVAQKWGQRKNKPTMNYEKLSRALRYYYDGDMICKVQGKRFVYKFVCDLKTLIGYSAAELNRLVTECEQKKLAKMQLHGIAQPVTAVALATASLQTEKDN", "summary_of_the_method": "as §1"}, "ERG": {"target": "T7, ERG (Homo sapiens, UniProt P11308 1-479)", "T7 sequence": "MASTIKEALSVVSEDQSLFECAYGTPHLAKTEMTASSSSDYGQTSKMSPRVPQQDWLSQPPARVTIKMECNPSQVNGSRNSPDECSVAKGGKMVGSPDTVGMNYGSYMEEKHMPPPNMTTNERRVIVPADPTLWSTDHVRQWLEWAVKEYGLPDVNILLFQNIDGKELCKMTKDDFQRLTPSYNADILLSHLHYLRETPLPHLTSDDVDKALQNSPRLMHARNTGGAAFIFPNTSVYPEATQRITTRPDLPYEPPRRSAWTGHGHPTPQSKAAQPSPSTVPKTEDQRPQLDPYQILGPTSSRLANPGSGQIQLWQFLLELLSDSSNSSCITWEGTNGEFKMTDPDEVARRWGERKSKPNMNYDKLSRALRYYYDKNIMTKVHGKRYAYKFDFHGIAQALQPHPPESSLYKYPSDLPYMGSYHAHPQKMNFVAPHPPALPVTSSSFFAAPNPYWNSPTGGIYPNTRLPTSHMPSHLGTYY", "summary_of_the_method": "as §1"}, "ELK4": {"target": "T8, ELK4 (Homo sapiens, UniProt P28324-2 1-405)", "T8 sequence": "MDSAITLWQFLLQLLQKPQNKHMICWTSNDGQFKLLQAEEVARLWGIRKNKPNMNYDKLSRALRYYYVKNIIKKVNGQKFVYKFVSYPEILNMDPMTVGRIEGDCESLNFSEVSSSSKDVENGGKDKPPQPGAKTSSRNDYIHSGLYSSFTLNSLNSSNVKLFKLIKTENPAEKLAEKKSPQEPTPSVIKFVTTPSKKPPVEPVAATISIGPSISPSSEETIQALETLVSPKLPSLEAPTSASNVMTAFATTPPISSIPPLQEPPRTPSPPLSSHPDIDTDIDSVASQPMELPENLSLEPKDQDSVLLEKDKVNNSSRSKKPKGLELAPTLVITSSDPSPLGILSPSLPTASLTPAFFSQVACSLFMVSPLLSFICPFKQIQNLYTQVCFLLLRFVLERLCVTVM", "summary_of_the_method": "as §1"}, "ETV1": {"target": "ETV1 (Homo sapiens, UniProt P50549 1-477)", "sequence (P50549 whole entry)": "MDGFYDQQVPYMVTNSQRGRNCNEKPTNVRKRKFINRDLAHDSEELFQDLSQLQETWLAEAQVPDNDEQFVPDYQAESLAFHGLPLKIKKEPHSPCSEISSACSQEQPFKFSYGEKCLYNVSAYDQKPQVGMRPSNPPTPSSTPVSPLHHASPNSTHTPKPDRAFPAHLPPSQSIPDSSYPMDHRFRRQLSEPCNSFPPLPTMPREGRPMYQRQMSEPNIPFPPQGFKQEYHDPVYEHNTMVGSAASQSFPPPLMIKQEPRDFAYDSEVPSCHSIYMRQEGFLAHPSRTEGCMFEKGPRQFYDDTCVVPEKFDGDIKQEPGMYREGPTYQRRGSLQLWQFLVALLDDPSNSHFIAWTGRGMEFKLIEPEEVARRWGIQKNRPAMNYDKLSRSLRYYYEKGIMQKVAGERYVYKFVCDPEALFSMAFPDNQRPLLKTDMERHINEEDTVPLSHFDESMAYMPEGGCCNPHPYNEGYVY", "summary_of_the_method": "as §1"}, "ETS2": {"target": "T9, ETS2 (Homo sapiens, UniProt P15036 1-469)", "T9 sequence": "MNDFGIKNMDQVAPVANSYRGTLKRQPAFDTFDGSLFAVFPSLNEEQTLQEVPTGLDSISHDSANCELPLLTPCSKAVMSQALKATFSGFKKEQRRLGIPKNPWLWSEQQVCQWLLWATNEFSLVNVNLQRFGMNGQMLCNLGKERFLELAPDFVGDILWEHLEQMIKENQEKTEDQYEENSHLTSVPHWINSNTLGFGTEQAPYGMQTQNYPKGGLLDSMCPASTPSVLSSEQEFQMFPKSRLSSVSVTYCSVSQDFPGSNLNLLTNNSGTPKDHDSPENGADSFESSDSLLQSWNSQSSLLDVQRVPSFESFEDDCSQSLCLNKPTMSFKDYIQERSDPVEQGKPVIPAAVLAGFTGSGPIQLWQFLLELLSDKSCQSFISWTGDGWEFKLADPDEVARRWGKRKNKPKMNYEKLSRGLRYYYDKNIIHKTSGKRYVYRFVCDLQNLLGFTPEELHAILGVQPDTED", "summary_of_the_method": "as §1"}},
  "data": [
    {"sequence": "GATCAC", "values": [
      {"measurement": "binding signal", "setting": "ELK1", "result": "1.01 fold enrichment (6-mer frequency, TF over GST control)"},
      {"measurement": "binding signal", "setting": "ELF1", "result": "1.02 fold enrichment (6-mer frequency, TF over GST control)"},
      {"measurement": "binding signal", "setting": "ELK3", "result": "1.16 fold enrichment (6-mer frequency, TF over GST control)"},
      {"measurement": "binding signal", "setting": "SPIC", "result": "1.01 fold enrichment (6-mer frequency, TF over GST control)"},
      {"measurement": "binding signal", "setting": "ELF3", "result": "1.04 fold enrichment (6-mer frequency, TF over GST control)"},
      {"measurement": "binding signal", "setting": "CRX", "result": "1.09 fold enrichment (6-mer frequency, TF over GST control)"},
      {"measurement": "binding signal", "setting": "SPDEF", "result": "1 fold enrichment (6-mer frequency, TF over GST control)"}
    ]},
    {"sequence": "CGTCAT", "values": [
      {"measurement": "binding signal", "setting": "GABPA", "result": "1.03 fold enrichment (6-mer frequency, TF over GST control)"},
      {"measurement": "binding signal", "setting": "ERG", "result": "1.02 fold enrichment (6-mer frequency, TF over GST control)"},
      {"measurement": "binding signal", "setting": "SPIC", "result": "1.05 fold enrichment (6-mer frequency, TF over GST control)"},
      {"measurement": "binding signal", "setting": "ELK4", "result": "1.09 fold enrichment (6-mer frequency, TF over GST control)"},
      {"measurement": "binding signal", "setting": "ETV1", "result": "1.09 fold enrichment (6-mer frequency, TF over GST control)"},
      {"measurement": "binding signal", "setting": "ETS2", "result": "1.03 fold enrichment (6-mer frequency, TF over GST control)"}
    ]}
  ]
}
